Among the test systems are NCI-H23 lung; NCI-H226 lung; NCI-H322M lung; HOP-62 NSCLC; NCI-H460 lung; A549/ATCC NSCLC; 786-0 renal; COLO 205 colon.
What all share (experiment): NCI-60 one-dose screen, 48 h (100 = growth as untreated, 0 = no growth, -100 = all killed)
Common to all, as to details: 10 µM unless noted

This is part of a sample that, as a whole, favours compounds with a hit. Of some 83,000 tested, about 20% had one in any assay.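 Treatment: one concentration, 48 hours, 96-well format. Scoring: percent growth, with anything below 10 considered active.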 A number with no mark means an inactive call. The source made the active and inactive calls.

On to `CCCCCCCCCCCCCCCCNC(=O)Nc1ccc(C)c(NC(=O)NCCCCCCCCCCCCCCCC)c1`, for which the growth was 111% in the experiment on NCI-H23 lung; 98.9% with NCI-H226 lung; 108% with NCI-H322M lung; 98% in the experiment on HOP-62 NSCLC; 103% in the experiment on NCI-H460 lung; 104% in the experiment on A549/ATCC NSCLC. Moreover, the figures for the growth in the experiment with 786-0 renal and with COLO 205 colon were 118% and 116%, respectively.

For `CC(=O)N1CCN(CCNC(=O)n2cc(-c3ccncc3)c(-c3ccc(O)c(Cl)c3)n2)CC1`, the growth in the experiment on NCI-H23 lung was 109%; in the experiment on NCI-H226 lung it was 112%; in the experiment with NCI-H322M lung, 141%; in the experiment with HOP-62 NSCLC it was 106%; in the experiment with NCI-H460 lung it was 103%; in the experiment with A549/ATCC NSCLC, 100%. The values for the growth in the experiment with 786-0 renal and in the experiment with COLO 205 colon were 113% and 119%, respectively.

`N#Cc1ccc(OCc2nc(N)nc(N)c2-c2ccc(Cl)c(Cl)c2)cc1`: the growth is 36.3% in the experiment on NCI-H23 lung; 45.8% with NCI-H226 lung; 40.6% with NCI-H322M lung; 9.96% (active) with HOP-62 NSCLC; 14.1% with NCI-H460 lung; 7.74% (active) in the experiment on A549/ATCC NSCLC. For the same compound, the values for the growth in the experiment with 786-0 renal and in the experiment with COLO 205 colon were 25.8% and 45.5%, respectively.

With `CCCCCCCCCCC(C[N+](C)(C)C/C=C/c1ccccc1)C(O)c1ccccc1` (stereo unspecified), the growth with NCI-H23 lung was 7.14% (active); in the experiment with NCI-H226 lung, 29%; in the experiment on NCI-H322M lung, 46.7%; in the experiment on HOP-62 NSCLC, -30.3% (active); with NCI-H460 lung it was 5.75% (active); in the experiment with A549/ATCC NSCLC it was 54.5%. Also, the growth is -5.14% (active) in the experiment with 786-0 renal and -89.2% (active) in the experiment with COLO 205 colon.

`O=C1Nc2c(c(=O)n(-c3ccccc3)c3ccccc23)C(c2ccc(Cl)cc2)N1` (stereo unspecified): the growth with NCI-H23 lung was 90.4%; in the experiment with NCI-H226 lung, 99.2%; with NCI-H322M lung it was 95.5%; with HOP-62 NSCLC, 84.2%; with NCI-H460 lung, 47.7%; in the experiment with A549/ATCC NSCLC, 76.2%. Also, the figures for the growth with 786-0 renal and in the experiment on COLO 205 colon were 60.8% and 107%, respectively.

As to `O=C(/C=C/c1ccc(Cl)cc1)c1ccc(Cl)cc1`, the growth with NCI-H23 lung is 94.8%; in the experiment with NCI-H226 lung, 100%; in the experiment with NCI-H322M lung it was 91.3%; in the experiment on HOP-62 NSCLC, 102%; in the experiment on NCI-H460 lung, 104%; with A549/ATCC NSCLC, 95.5%. The values for the growth in the experiment with 786-0 renal and in the experiment with COLO 205 colon were 83.4% and 113%, respectively.

As to `O=c1c2c(c3ccccc3n1-c1ccccc1)NC(=S)NC2c1ccccc1` (stereo unspecified), the growth is 98.5% with NCI-H23 lung; 92.1% in the experiment with NCI-H226 lung; 130% in the experiment with NCI-H322M lung; 90.5% with HOP-62 NSCLC; 104% in the experiment on NCI-H460 lung; 103% in the experiment with A549/ATCC NSCLC. Besides, the growth in the experiment with 786-0 renal is 97.3%; in the experiment with COLO 205 colon, 113%.

On to `COc1ccc(/C=C2\CCCC3=C2N=C2SC=NN2C3c2ccc(OC)c(OC)c2)cc1OC` (stereo unspecified), for which the growth was 39.7% with NCI-H23 lung; 45.3% in the experiment on NCI-H226 lung; 38.3% in the experiment on NCI-H322M lung; 35.3% with HOP-62 NSCLC; 44% in the experiment with NCI-H460 lung; 31.9% with A549/ATCC NSCLC. The growth in the experiment on 786-0 renal was 70.2%.

Consider `CCC(C)[C@H](NC(=O)Nc1cc(C(F)(F)F)cc(C(F)(F)F)c1)C(=O)N[C@@H](Cc1cn(C)cn1)C(=O)OC` (stereo partly specified), for which the growth with NCI-H23 lung was -83.2% [100 µM] (active); in the experiment on NCI-H226 lung it was -50.6% [100 µM] (active); with NCI-H322M lung it was -96.8% [100 µM] (active); with HOP-62 NSCLC, -99.2% [100 µM] (active); with NCI-H460 lung, -64.5% [100 µM] (active); in the experiment on A549/ATCC NSCLC, -76% [100 µM] (active). Further, the growth is -88.4% [100 µM] (active) in the experiment on 786-0 renal and -83.9% [100 µM] (active) with COLO 205 colon.

Take `CC(=O)c1ccc2c(c1)c1ccccc1n2C`: the growth in the experiment with NCI-H23 lung was 94.1%; in the experiment with NCI-H226 lung, 84.2%; with NCI-H322M lung it was 86.2%; with HOP-62 NSCLC it was 83.2%; with NCI-H460 lung, 98.5%; in the experiment with A549/ATCC NSCLC, 96.9%. In addition, the values for the growth in the experiment on 786-0 renal and in the experiment with COLO 205 colon were 96.6% and 99.8%, respectively.

In the case of `CCCCCCCCCCCCOC(=O)/C=C\C(=O)NC(N)=O`, the growth was 110% in the experiment with NCI-H23 lung; 96.8% in the experiment with NCI-H226 lung; 111% in the experiment with NCI-H322M lung; 101% in the experiment with HOP-62 NSCLC; 93.2% with NCI-H460 lung; 81.6% in the experiment on A549/ATCC NSCLC. For the same compound, the growth in the experiment with 786-0 renal is 89.9%; in the experiment with COLO 205 colon it was 111%.

`N#CCc1ncc(-c2ccc(C(F)(F)F)cc2)c(NC2CCCCCC2)n1`: the growth with NCI-H23 lung was 25.7% [100 µM]; with NCI-H226 lung it was 55.3% [100 µM]; in the experiment with NCI-H322M lung, 68.1% [100 µM]; in the experiment on HOP-62 NSCLC it was 71.7% [100 µM]; in the experiment on NCI-H460 lung it was 8.28% [100 µM] (active); in the experiment with A549/ATCC NSCLC, 21.1% [100 µM]. Further, the values for the growth with 786-0 renal and in the experiment with COLO 205 colon were 28.6% [100 µM] and 18.7% [100 µM], respectively.

`CC(=O)Nc1nc(C)c(C(=O)N/N=C/N2CCCCC2)s1`: the growth was 108% with NCI-H23 lung; 103% with NCI-H226 lung; 123% in the experiment with NCI-H322M lung; -100% (active) with HOP-62 NSCLC; 110% in the experiment with NCI-H460 lung; 104% with A549/ATCC NSCLC. The growth with 786-0 renal and in the experiment on COLO 205 colon was 114% in each case.

For `COc1cc(-c2nn(-c3ccc(NC(=O)Nc4ccc(Cl)c(C(F)(F)F)c4)cc3)cc2-c2ccncc2)ccc1Cl`, the growth was 2.97% (active) in the experiment on NCI-H23 lung; 17.9% with NCI-H226 lung; 39% in the experiment on NCI-H322M lung; 8.98% (active) with HOP-62 NSCLC; -51.7% (active) in the experiment on NCI-H460 lung; 11.9% in the experiment with A549/ATCC NSCLC. Further, the growth is -52.3% (active) with 786-0 renal and -94% (active) in the experiment with COLO 205 colon.

On to `CCCCCCC(C)N(CC(C)(C)O)C(=O)c1ccc([N+](=O)[O-])cc1` (stereo unspecified), for which the growth in the experiment with NCI-H23 lung was 99.2%; with NCI-H226 lung it was 95.2%; in the experiment on NCI-H322M lung it was 91.1%; in the experiment with HOP-62 NSCLC, 87.3%; in the experiment with NCI-H460 lung it was 105%; in the experiment on A549/ATCC NSCLC it was 104%. Moreover, the growth with 786-0 renal was 94.5%; with COLO 205 colon, 99.6%.

With `CN(CCC#N)c1ccc(/C=C(\C#N)c2cccc(C(F)(F)F)c2)cc1`, the growth was 66.2% in the experiment on NCI-H23 lung; 65.7% in the experiment on NCI-H226 lung; 86.5% in the experiment with NCI-H322M lung; 81.7% in the experiment on HOP-62 NSCLC; 74% in the experiment on NCI-H460 lung; 36.3% with A549/ATCC NSCLC. Besides, in the experiment on 786-0 renal, the growth is 74.9%.

The record behind these values is PubChem BioAssay (NCI).
